The list is not random: actives were taken first. Their share in the collection is about 5.4%.
SMARCA2 act: SMARCA2 (BRM) function activators, primary screen, cell-based, luminescence, high throughput | hit rate 1% among 370,000 | MG213 cells, MMTV-luciferase reporter, dexamethasone, overnight | activation, % at 9.1 µM | AID 652017, 2013; in the data active means activation above about 7.8%;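 further: 0% = vehicle wells and 100% = reference activator wells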
beta cell repl: inducers of MIN6 beta-cell proliferation, primary screen, ATP luminescence, uHTS; MIN6 cells proliferation, ATPlite luminescence, 48 h; cells starved in 0.2% serum; 100% = growth in 10% serum; proliferation, % at 10 µM; hit rate 0.29% among 330,000; AID 2380, 2010;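 active means compounds whose signal lies at least 3.5 SD above the mean of all wells on their plate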;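 further: 0% = DMSO-treated cells in low-serum medium and 100% = 10% serum control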
PfM18AAP inh: PfM18AAP inhibitors, malaria aminopeptidase, primary screen, biochemical, QFRET, recombinant enzyme; H-Glu-NHMec fluorogenic cleavage; inhibition, % at 7.35 µM; hit rate 1.2% among 290,000; M18 aspartyl aminopeptidase (Plasmodium falciparum 3D7);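 active means inhibition above the campaign mean inhibition over all tested compounds plus 3 SD, cut at about 28% in these data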;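 further: 0% = plate median of test compound wells and 100% = 2 mM ZnCl2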
JMJD2C inh: inhibitors of GASC-1 histone demethylase, primary screen, biochemical, fluorescence, DELFIA europium | GST-JMJD2C(1-420) H3K9me3 demethylation | inhibition, % at 2.35 µM | hit rate 0.069% among 330,000 | AID 2099, 2009;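 active means more than half of a compound's replicate wells show inhibition beyond 50%, single wells judged on their own value; inconclusive means some, but no more than half, of replicates pass 50% inhibition; inactive means no replicate passes 50% inhibition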;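 further: signal counts dimethyl H3K9 product captured on neutravidin plate; 0% = median of DMSO wells and 100% = 0.3 times that DMSO median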
Target sequence (Q9H3R0 1-420 limits assumed): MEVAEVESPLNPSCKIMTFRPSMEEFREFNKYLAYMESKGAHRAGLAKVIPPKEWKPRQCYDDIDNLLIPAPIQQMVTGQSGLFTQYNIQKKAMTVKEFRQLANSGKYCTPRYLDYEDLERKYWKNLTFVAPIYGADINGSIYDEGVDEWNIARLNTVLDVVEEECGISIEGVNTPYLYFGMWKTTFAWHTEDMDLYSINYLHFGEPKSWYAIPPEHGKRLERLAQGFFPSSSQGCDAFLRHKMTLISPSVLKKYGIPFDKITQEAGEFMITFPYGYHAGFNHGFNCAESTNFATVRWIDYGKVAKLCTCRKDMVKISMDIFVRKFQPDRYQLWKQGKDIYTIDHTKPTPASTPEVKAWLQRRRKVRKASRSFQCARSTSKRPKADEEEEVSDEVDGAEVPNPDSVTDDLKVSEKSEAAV
ALR H2O2 inh: inhibitors of human ALR sulfhydryl oxidase, primary screen, biochemical, H2O2 detection, HRP-luminol luminescence, single point | inhibition, % (no concentration beside the values) | purified ALR, DTT oxidation | hit rate 3.8% among 290,000 | AID 485317, 2010 | FAD-linked sulfhydryl oxidase ALR (Homo sapiens), P55789;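 active means mean replicate inhibition above about 79%, with every replicate also reaching it, limit read from the data; inconclusive means only one of the two criteria met; inactive means mean below limit and not every replicate reaching it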
Exocytosis inh: LAMP-1 surface exposure blockers, TALL-104 cells – cell-based, flow cytometry, MLPCN library, primary screen; TALL-104 LAMP-1 surface exposure; cells stimulated with thapsigargin and PMA; inhibition, % at 10 µM; hit rate 0.66% among 360,000; AID 651702, 2012;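 active means inhibition above about 55%, limit read from the data; inconclusive means no clear call, values can overlap the other calls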
The depositor's hits bear a star; ? = inconclusive; . = no result given.

SMILES	SMARCA2 act	beta cell repl	PfM18AAP inh	JMJD2C inh	ALR H2O2 inh	Exocytosis inh
C[C@@H]1CCCN1c1ccc2c(c1)O[C@H]1CCN(C1)S2(=O)=O	-2.3	.	.	.	.	.
C[C@@H]1ON(C)[C@H]2C[C@H]3c4[nH]c5c(-c6ccc(Cl)cc6)cccc5c4CCN3C(=O)[C@@H]12	-1.9	.	.	.	.	.
O=C(O)C1CCCCC1C(=O)Nc1ccccc1Nc1ccccc1 (configuration not stated)	0.7	-1.0	-0.2	-5.2	99.2*	-0.7
CCNc1nc(NCC)nc(N(C)N)n1	-3.0	-2.0	25.8	-13.4	84.4*	-1.0
Cc1c(C(=O)O)sc2ncnc(N3CCCCC3C)c12 (configuration not stated)	1.1	0.6	4.8	0.0	1.0	-2.0
COc1ccc2[nH]c(C(=O)O)c(NS(=O)(=O)c3ccc(C)c(C)c3)c2c1	-0.8	-0.9	-2.0	0.6	97.2*	-0.6
Cn1c(=O)c2c([nH]c(=S)n2Cc2ccc(Cl)cc2)n(C)c1=O	-2.6	3.0	29.8*	11.8	49.6	-5.7
COc1ccc(OC)c(Nc2nc(-c3cccs3)cs2)c1	2.7	0.3	11.8	50.9*	0.2	2.7
Cc1csc(=N)n1-c1ccc(Cl)cc1	4.8	-2.4	5.5	-0.1	96.3*	-2.0
C/C(Cl)=C/Cn1c(SCC(C)C)nc2c1c(=O)[nH]c(=O)n2C	0.8	2.6	.	-6.7	1.9	-1.6
CC1CCC2C(C1)c1sc(=O)[nH]c1SC2(C)C (configuration not stated)	-4.7	-1.7	7.7	-14.0	97.8*	1.5
COc1ccc(-c2nc(CS(=O)CC(=O)NCCCN3CCOCC3)c(C)o2)cc1OC (configuration not stated)	-1.8	1.6	-7.6	2.7	99.5*	-0.4
O=C1c2ccccc2-c2onc3ccc(NCc4ccco4)c1c23	.	-7.0	24.9	5.3	.	55.9*
CC1(C)CC(Nc2ccc(Nc3ccccc3)cc2)CC(C)(C)N1	-2.9	.	2.6	-1.0	99.0*	82.8*
O=C(Nc1ccc(F)c(Cl)c1)c1cc(C2CCCN(C(=O)CCc3ccccc3)C2)on1 (configuration not stated)	-1.5	.	.	.	.	-5.6
Cc1nc2cc(C(=O)O)ccc2s1	4.1	-0.3	30.3*	1.8	-1.0	-0.9
O=C(CSCc1cccc(F)c1)N1CCN(c2ccccc2)CC1	.	-1.7	3.4	-1.3	98.4*	-1.8
COC(=O)c1cc2c(c3c4cc(F)ccc4n(S(=O)(=O)c4ccc(C)cc4)c13)C(=O)N(c1ccc(OC)cc1)C2	-3.9	.	.	.	.	.
COC(=O)CSc1ccc(C#N)c(SCC(=O)OC)c1	-2.4	-4.2	2.9	-1.4	98.9*	3.3
CN(CC(=O)Nc1cccc2ccccc12)C(=O)c1ccc(NC(=O)CC#N)cc1	0.1	-4.5	.	-5.9	93.6*	-0.9
O=C(CSCc1ccccc1)N1CCN(S(=O)(=O)c2ccc(F)cc2)CC1	-1.3	-1.3	-27.1	-18.6	-0.5	11.3
CCCCn1cnc2c(=O)[nH]ccc21	-6.3	.	.	.	.	.
CCc1ccc(NC(=O)CSc2nc(=O)n(CCCN3CCOCC3)c3c2CCCC3)cc1	-3.0	2.7	.	-8.2	98.2*	1.1
Cc1ccc(OCc2nnc(SCC(=O)Nc3cccc4ccccc34)n2Cc2ccco2)cc1	-3.4	.	.	.	.	.
CC(=O)C(=Nc1ccc(Cl)cc1Cl)NNc1cccc(Cl)c1	1.9	-6.2	-78.6	2.3	3.0	84.9*
Cc1cc(NN)nc2ccc(Cl)cc12	2.1	1.3	30.9*	17.9	-9.6	-0.5
CCOC(=O)/C=C1\CC(C(=O)OCC)Oc2ccccc21 (configuration not stated)	0.0	.	.	.	.	2.1
CCCCCC/C=N/Nc1nnc(Cc2ccc(OC)c(OC)c2)c(=O)[nH]1	-0.7	-2.0	8.7	3.3	-5.6	-9.7
COc1ccc(-c2noc(CCC(=O)NCc3ccco3)n2)cc1	-0.5	-2.8	2.0	-0.2	-2.8	17.1
